# In the supplement of paper PMC8728848:
# About 410 targets per protein were measured; listed, in parts, are those with the strongest signals and a random draw of the rest.
# Key:
# Experiment in all cases: glycan array binding signal (z-score within array); higher = stronger binding
# Conditions in all cases: glycan notation: IUPAC condensed, linker removed
# [1] = biological target: Gal(b1-4)GlcNAc(b1-3)Gal(b1-4)GlcNAc
# Procedure, shortened: (§1)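 Glycan array data were curated from 3228 arrays in the Consortium for Functional Glycomics database and kept only where the protein sequence was available. Glycan names were converted to IUPAC-condensed notation, and columns mapping to the same glycan were averaged. The binding signal is a within-array Z-score, averaged across arrays of the same protein sequence at different concentrations or buffers and across linkers. Negative Z-scores can be read as non-binding.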
# [2] = biological target: Gal(b1-4)GlcNAc(b1-6)GalNAc
# Procedure, shortened: as §1
# Gal3S6S(b1-4)GlcNAc6S = biological target: Gal3S6S(b1-4)GlcNAc6S
# Procedure, shortened: as §1
# GalNAc(a1-3)GalNAc = biological target: GalNAc(a1-3)GalNAc
# Procedure, shortened: as §1
# [3] = biological target: GalNAc(a1-3)GalNAc(b1-3)Gal(a1-4)Gal(b1-4)GlcNAc
# Procedure, shortened: as §1
# GalNAc(b1-3)Gal = biological target: GalNAc(b1-3)Gal
# Procedure, shortened: as §1
# [4] = biological target: GalNAc(b1-3)Gal(a1-6)Gal(b1-4)Glc
# Procedure, shortened: as §1
# [5] = biological target: GalNAc(b1-4)GlcNAc(b1-2)Man
# Procedure, shortened: as §1
# GalNAc(b1-4)GlcNAc6S = biological target: GalNAc(b1-4)GlcNAc6S
# Procedure, shortened: as §1
# GlcNAc(b1-4)GlcNAc = biological target: GlcNAc(b1-4)GlcNAc
# Procedure, shortened: as §1
# [6] = biological target: GlcNAc(b1-4)GlcNAc(b1-4)GlcNAc
# Procedure, shortened: as §1
# GlcNAc(b1-6)GalNAc = biological target: GlcNAc(b1-6)GalNAc
# Procedure, shortened: as §1
# Kdn(a2-6)Gal(b1-4)GlcNAc = biological target: Kdn(a2-6)Gal(b1-4)GlcNAc
# Procedure, shortened: as §1
# [7] = biological target: Neu5Ac(a2-3)Gal(b1-3)GalNAc
# Procedure, shortened: as §1
# [8] = biological target: Neu5Ac(a2-3)Gal(b1-3)GlcNAc(b1-4)Gal(b1-4)Glc
# Procedure, shortened: as §1
# [9] = biological target: Neu5Ac(a2-3)Gal(b1-4)GlcNAc(b1-3)Gal(b1-4)GlcNAc
# Procedure, shortened: as §1
# [10] = biological target: Neu5Ac(a2-3)Gal(b1-4)GlcNAc(b1-3)[Neu5Ac(a2-3)Gal(b1-4)GlcNAc(b1-6)]GalNAc
# Procedure, shortened: as §1
# [11] = biological target: Neu5Ac(a2-3)Gal(b1-4)GlcNAc6S
# Procedure, shortened: as §1
# [12] = biological target: Neu5Ac(a2-8)Neu5Ac(a2-3)Gal(b1-3)GalNAc(b1-4)[Neu5Ac(a2-8)Neu5Ac(a2-3)]Gal(b1-4)Glc
# Procedure, shortened: as §1
# [13] = biological target: Neu5Ac(a2-8)Neu5Ac(a2-3)Gal(b1-4)GlcNAc
# Procedure, shortened: as §1
# [14] = biological target: Neu5Ac(a2-8)Neu5Ac(a2-8)Neu5Ac(a2-8)Neu5Ac(a2-3)[GalNAc(b1-4)]Gal(b1-4)Glc
# Procedure, shortened: as §1
# [15] = biological target: Neu5Gc(a2-8)Neu5Ac(a2-3)Gal(b1-4)GlcNAc
# Procedure, shortened: as §1
# [16] = biological target: Neu5Gc(a2-8)Neu5Gc(a2-6)Gal(b1-4)GlcNAc
# Procedure, shortened: as §1
binder,measurement,setting,value
"MGL (Homo sapiens), Q8IUN9 (protein) MTRTYENFQYLENKVKVQGFKNGPLPLQSLLQRLCSGPCHLLLSLGLGLLLLVIICVVGFQNSKFQRDLVTLRTDFSNFTSNTVAEIQALTSQGSSLEETIASLKAEVEGFKQERQAGVSELQEHTTQKAHLGHCPHCPSVCVPVHSEMLLRVQQLVQDLKKLTCQVATLNNNASTEGTCCPVNWVEHQDSCYWFSHSGMSWAEAEKYCQLKNAHLVVINSREEQNFVQKYLGSAYTWMGLSDPEGAWKWVDGTDYATGFQNWKPGQPDDWQGHGLGGGEDCAHFHPDGRWNDDVCQRPYHWVCEAGLGQTSQESH",glycan array binding signal (z-score),[1],-0.242
same,glycan array binding signal (z-score),[2],4.14
same,glycan array binding signal (z-score),Gal3S6S(b1-4)GlcNAc6S,-0.242
same,glycan array binding signal (z-score),GalNAc(a1-3)GalNAc,0.346
same,glycan array binding signal (z-score),[3],0.634
same,glycan array binding signal (z-score),GalNAc(b1-3)Gal,3.3
same,glycan array binding signal (z-score),[4],3.77
same,glycan array binding signal (z-score),[5],3.9
same,glycan array binding signal (z-score),GalNAc(b1-4)GlcNAc6S,4.05
same,glycan array binding signal (z-score),GlcNAc(b1-4)GlcNAc,-0.243
same,glycan array binding signal (z-score),[6],-0.253
same,glycan array binding signal (z-score),GlcNAc(b1-6)GalNAc,4.7
same,glycan array binding signal (z-score),Kdn(a2-6)Gal(b1-4)GlcNAc,-0.245
same,glycan array binding signal (z-score),[7],-0.241
same,glycan array binding signal (z-score),[8],-0.251
same,glycan array binding signal (z-score),[9],-0.238
same,glycan array binding signal (z-score),[10],-0.527
same,glycan array binding signal (z-score),[11],-0.244
same,glycan array binding signal (z-score),[12],-0.243
same,glycan array binding signal (z-score),[13],-0.259
same,glycan array binding signal (z-score),[14],3.54
same,glycan array binding signal (z-score),[15],-0.237
same,glycan array binding signal (z-score),[16],-0.246
